# PubChem BioAssay AID2185 (Vanderbilt High Throughput Screening Facility, 2009)
# Potency and affinity values are given separately. Values without a mark were called inactive. The rule behind the calls is not given here.
# Target: Metabotropic glutamate receptor 4 (Rattus norvegicus) (UniProt P31423)
# Experiment: PubChem AID 2185
# Details: HEK/GIRK cells expressing rat mGluR4, thallium flux PAM; active compounds read high
# Metabotropic glutamate receptor 4 (Rattus norvegicus), sequence (P31423 whole entry, looked up): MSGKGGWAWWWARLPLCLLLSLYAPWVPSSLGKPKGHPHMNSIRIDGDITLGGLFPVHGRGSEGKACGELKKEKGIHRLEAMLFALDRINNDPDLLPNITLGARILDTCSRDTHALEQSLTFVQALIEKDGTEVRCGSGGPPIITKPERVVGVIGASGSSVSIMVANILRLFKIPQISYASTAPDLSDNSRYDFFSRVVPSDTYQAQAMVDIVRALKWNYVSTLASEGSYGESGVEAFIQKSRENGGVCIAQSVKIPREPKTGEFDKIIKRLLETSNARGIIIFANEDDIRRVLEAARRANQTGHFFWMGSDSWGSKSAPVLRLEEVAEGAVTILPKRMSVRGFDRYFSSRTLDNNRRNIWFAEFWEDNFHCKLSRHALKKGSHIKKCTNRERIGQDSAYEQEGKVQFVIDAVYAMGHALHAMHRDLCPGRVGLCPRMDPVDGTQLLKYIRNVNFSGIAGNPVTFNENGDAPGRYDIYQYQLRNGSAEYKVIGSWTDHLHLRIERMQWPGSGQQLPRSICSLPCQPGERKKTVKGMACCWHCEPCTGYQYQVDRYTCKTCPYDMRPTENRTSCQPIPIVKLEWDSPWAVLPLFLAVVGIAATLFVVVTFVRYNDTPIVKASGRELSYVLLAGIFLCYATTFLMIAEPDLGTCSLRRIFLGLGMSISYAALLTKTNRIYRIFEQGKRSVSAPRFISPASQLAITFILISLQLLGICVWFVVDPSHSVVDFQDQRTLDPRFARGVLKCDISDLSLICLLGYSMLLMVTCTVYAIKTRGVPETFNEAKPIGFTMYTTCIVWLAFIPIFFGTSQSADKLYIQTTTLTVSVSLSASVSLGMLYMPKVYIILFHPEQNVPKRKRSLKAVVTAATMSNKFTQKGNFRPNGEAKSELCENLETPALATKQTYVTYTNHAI
compound,measurement,value
N#Cc1ccc(NC(=O)c2ccccn2)cc1C(F)(F)F,% glutamate max,26.3%
